Measured values taken from PubChem BioAssay AID1117319 (Southern Research Institute, 2015).
Several values for one entry are separate records, joined by “and”; a condition that tells them apart may be missing. Identical values can stand only once. Screen size: about 260,000 compounds; about 1,500 (0.58%) were called active. Roughly 5% stayed inconclusive and do not appear here.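 How the source made its calls: active means inhibition above a set limit at one or more doses, reproduced on every date tested; inconclusive means results disagree between test dates, or hit never tested in dose response; inactive means the rest.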 The list is a sample of the results. Entries with a potency or affinity are not part of this list.

Biological target: Virion infectivity factor (Human immunodeficiency virus type 1 group M subtype B (isolate BH10)) + Virion infectivity factor (Human immunodeficiency virus type 1 group M subtype B (isolate BRU/LAI)) + Virion infectivity factor (Human immunodeficiency virus type 1 group M subtype B (isolate PCV12)) + Virion infectivity factor (Human immunodeficiency virus type 1 group M subtype B (isolate HXB2)) + DNA dC->dU-editing enzyme APOBEC-3G (Homo sapiens) (UniProt P69720+P69721+P69722+P69723+Q9HC16)
Assay: inhibitors of Vif binding to APOBEC3G peptide, primary screen, biochemical, TR-FRET, GST-Vif 1-94, biotin-A3G peptide, dose response retest (AID 1117319);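 further: Vif residues 1-94 fused to GST binding biotinylated APOBEC3G peptide 110-148; 0% = full assay without inhibitor and 100% = GST in place of GST-Vif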
Details: stronger effect = higher value

inhibition, inactive:
CC1CCCN(S(=O)(=O)c2ccc(S(=O)(=O)NC(C)c3cccs3)cc2)C1 (centres undefined) -0.23%
CCOc1ccc(NC(=O)CC(=O)Nc2ccc(OCC)cc2)cc1 3.52%
COc1ccc(C(=O)NC2c3ccccc3-c3ccccc32)cc1 6.08%
C=CCSc1nnc(Cc2c(C)[nH]c3ccccc23)o1 12.5%
Cc1[nH]c2ccccc2c1Cc1nnc(SCC(N)=O)o1 9.95%
Cc1ccc(CNC(=O)COC(=O)Cn2nc(C)c([N+](=O)[O-])c2C)cc1 2.03%
NC(=S)N=Nc1c(O)[nH]c2ccc(F)cc12 14.4%
Cc1ccc2[nH]c(O)c(N=NC(N)=S)c2c1 16.9%
CNC(=S)NNc1nncc2ccccc12 -3.6%
CC(C)n1cnc2c(=S)nc[nH]c21 14.2%
O=C(CSc1nnnn1-c1cccc2ccccc12)N1CCOCC1 10.1%
CCC(C(=O)O)N1C(=O)/C(=C/c2cccn2C)SC1=S (centres undefined) 21.2%
CC(C)C(C(=O)O)N1C(=O)/C(=C/c2cccn2C)SC1=S (centres undefined) 5.17%
CC(=C\c1ccccc1)/C=C1/SC(=S)N(C(C(=O)O)C(C)C)C1=O (centres undefined) -2.28%
CC(/C=C1\SC(=S)N(C(C(=O)O)C(C)C)C1=O)=C\c1ccccc1 (centres undefined) 9.15%
CN(CCC#N)C(=O)COC(=O)c1ccccc1OCc1ccccc1Cl 23.6%
CCCCCCOc1ccc(N2C(=O)CC(N(CCc3ccc(S(N)(=O)=O)cc3)C(C)=O)C2=O)cc1 (centres undefined) -1.36%
CN1/C(=C/C(=S)NC(=O)C2CCC2)C(C)(C)c2ccccc21 3.95%
CCn1c(SCC(=O)NCc2cccs2)nnc1-c1cccs1 2.35%
CCN(CC)c1ccc(NC(=O)CCS(=O)(=O)c2cccc3nsnc23)c(C)c1 12.7%
CCOc1ccccc1NC(=O)CCN1CCN(S(=O)(=O)c2ccc(Br)cc2)CC1 -2.68% and -11.1%
Cc1cccc(NC(=O)CCS(=O)(=O)c2ccc(Br)cc2)c1 3.92%
O=C(CCS(=O)(=O)c1ccc(Br)cc1)Nc1ccccc1Cl 24.5%
CCc1ccc(NC(=O)CCS(=O)(=O)c2ccc(Br)cc2)cc1 11.1%
CCOc1ccc(NC(=O)CCS(=O)(=O)c2ccc(C)cc2)cc1 -2.94%
Cc1cccc(C)c1NC(=O)CCS(=O)(=O)c1ccc(Br)cc1 -1.3%
Cc1ccc(S(=O)(=O)CCC(=O)Nc2ccc(Br)cc2)cc1 21.8%
O=C(CN(Cc1ccc(F)cc1)C(=O)CNS(=O)(=O)c1ccccc1)NCc1ccco1 -1.61%
CC(=O)N1CCN(S(=O)(=O)c2ccc(Cl)cc2F)CC1 -2.38%
CC(C)c1nc(SCC(=O)N2CC(=O)Nc3ccccc32)c2ccccc2n1 -15.6%
C#CCOCCOCCOCCNc1nc(N2CCN(C(=O)[C@H](CO)n3cc([C@@H](N)C(C)C)nn3)CC2)nc(N2CCN(C(=O)[C@H](CCC(=O)O)n3cc([C@@H](N)CCCCN)nn3)CC2)n1 19.7%
Cc1ccccc1-n1nc2c(c1NC(=O)c1cc3ccccc3o1)CS(=O)(=O)C2 0.92%
COc1ccc(F)cc1CN1CCN(C(=O)CCC(=O)Nc2nnc(C(C)C)s2)CC1 1.87%
O=C(Nc1cccc(C(F)(F)F)c1)Oc1ccccc1N1CCOCC1 4.5%
COc1ccc(Cl)cc1NC(=O)CCS(=O)(=O)c1ccc(C)cc1 0.29%
COC(=O)c1ccccc1NC(=O)CCS(=O)(=O)c1ccc(Br)s1 -6.38%
Cc1ccccc1NC(=O)CCS(=O)(=O)c1ccc(Br)cc1 19.3%
COc1ccc([N+](=O)[O-])cc1NC(=O)CCS(=O)(=O)c1ccc(Br)cc1 23.2%
CCNC(=O)CSc1nnc(-c2cc(-c3ccc(Cl)cc3)nc3ccccc23)o1 -0.32%
O=C(OCc1cn([C@H]2CN(CC3CCCCC3)[C@@H](c3ccc(Cl)cc3)C[C@@H]2O)nn1)c1ccccc1 -2.33%
CC1CCCCC1NC(=O)CSc1nnc(COc2ccc(Cl)cc2)o1 (centres undefined) 3.41%
Cc1nc(-c2ccc(S(=O)(=O)Nc3ccc(Br)cc3Cl)s2)cs1 -10.4%
O=C(NCCCCCCCCCNC(=O)C(F)(F)F)C(F)(F)F 3.63%
O=C(NCCCCNC(=O)C(F)(F)F)C(F)(F)F 0.85%
O=C(COC(=O)CNC(=O)c1ccc(Br)o1)Nc1ccccc1OC(F)F 6.47%
CCOC(=O)COc1nc(-c2ccccc2)cc(-c2ccco2)c1C#N 4.55%
CCOC(=O)COc1nc(-c2ccc(C)cc2)cc(-c2ccco2)c1C#N -6.28%
Cc1cccc(CC(Cc2nc3ccccc3[nH]2)c2nc3ccccc3[nH]2)c1 (centres undefined) 10.6%
Cc1ccc2c(Cl)cc(Cl)c(OCC(=O)Nc3cccc(S(N)(=O)=O)c3)c2n1 -2.21%
O=C(N/N=C/C(Br)=C\c1ccccc1)c1ccco1 8.5%
Cc1ccc(-c2cc(C(=O)N/N=C/C(Br)=C/c3ccccc3)n[nH]2)o1 27.2%
CCOc1ccc(S(=O)(=O)Nc2cccc(C(=O)N3CCN(c4ccccc4O)CC3)c2)cc1 4.44%
COC(=O)/C(=N/Nc1ccccc1OC)N1CCCc2ccccc21 14.5%
COC(=O)/C(=N/Nc1cccc(C)c1)N1CCCc2ccccc21 24.9%
O=C(NCCc1ccccc1)C1CCN(S(=O)(=O)c2cccc3nsnc23)CC1 -0.39%
N#C/C(=C/c1ccc(N2CCCCCC2)o1)c1ccc(F)cc1 5.86%
N#C/C(=C/c1ccc(N2CCCCCC2)o1)c1ccc(Cl)cc1 17.8%
Cc1ccc(/C=C/C(=O)NCCCn2ccnc2)cc1 -9.33%
O=[N+]([O-])c1c(Nc2ccccc2O)ccc2nonc12 1.82%
O=[N+]([O-])c1c(Nc2ccccn2)cc(Cl)c2nonc12 10.6%
CN(C)c1cc(Nc2cccc(O)c2)c([N+](=O)[O-])c2nonc12 -10.7%
CC(=O)Nc1ccc(Nc2cc(N(C)C)c3nonc3c2[N+](=O)[O-])cc1 0.25%
CC(C)CC(=O)Nc1ccnn1C1CCN(C(=O)c2ccccc2F)CC1 -2.89%
CCOC(=O)c1c(/N=C/N(C)C)sc(C)c1C -7.57%
O=C(CCCN1C(=O)c2ccccc2C1=O)N1CCc2ccccc2C1 -3.95%
CN1CCN(C(=O)CN2C(=O)CC(C)(C)S(=O)(=O)c3ccccc32)CC1 -1.94%
O=C(NCCc1ccccc1Cl)c1cc(COc2ccc(F)cc2F)on1 2.92%
O=C(COc1ccc(-c2nnco2)cc1)Nc1ccc(F)c(Cl)c1 -11.6%
N=c1c(C(=O)NCc2ccco2)cc2c(=O)n3ccccc3nc2n1CCc1ccccc1 19.6%
CCNC(=O)c1cc2c(=O)n3cccc(C)c3nc2n(CCc2ccccc2)c1=N -4.24%
CCOc1cc(N2CCOCC2)c(OCC)cc1NC(=O)CSc1ncccn1 -9.38%
CCOc1cc(N2CCOCC2)c(OCC)cc1NC(=O)C(C)(C)C 31%
CCOc1cc(N2CCOCC2)c(OCC)cc1NS(=O)(=O)c1ccc2c(c1)CC(=O)N2 9.5%
CCOc1cc(N2CCOCC2)c(OCC)cc1NC(=O)CSc1nc(N)cc(=O)[nH]1 -6.18%
CCN(CC)S(=O)(=O)c1ccc(N2CCOCC2)c(NS(=O)(=O)c2ccc(Cl)s2)c1 7%
CCOc1cc(N2CCOCC2)c(OCC)cc1NC(=O)C(C)C 32.2%
CC1CCCC(C)N1C(=O)COc1cccc(Oc2ccccc2)c1 (centres undefined) -6.13%
O=C(Oc1cc(-c2ccccc2)no1)c1cccc(C(F)(F)F)c1 12%
CCCN(CC(=O)Nc1ccccc1C)C(=O)c1ccc(C)c(S(=O)(=O)N2CCCCC2)c1 -7.29%
COc1ccc(C(=O)NCc2cccnc2)cc1Br 7.76%
CCCCN1C(=O)NC(NC(=O)c2ccco2)(C(F)(F)F)C1=O (centres undefined) -1.08%
COC(=O)C(=C/C=C/c1ccco1)C(=O)OC 32.7%
Cn1nnc(NC(=O)/C=C/c2ccco2)n1 11.5%
CCCCn1c(N)c(N(CC)C(=O)/C=C/c2ccco2)c(=O)[nH]c1=O -7.61%
CC1Cc2c([nH]c3ccccc23)C(=O)N1 (centres undefined) 0.31%
COc1c2ccoc2c(OC(C)=O)c2oc(C)cc(=O)c12 0.13%
COC(=O)Cn1cnc2c1c(=O)n(C)c(=O)n2C 1.38%
Cc1csc(NC(=O)C2CCCCN2S(=O)(=O)c2ccccc2)n1 (centres undefined) 1.7%
CCc1nnc(SCC(=O)Nc2ccc(C(C)=O)cc2)nc1CC 2.81%
O=C(CSc1n[nH]c(-c2ccco2)n1)Nc1ccccc1 5.48%
Cc1ccc(NC(=O)CSc2nnc(-c3ccco3)c(-c3ccco3)n2)cc1 25.5%
COc1cccc(NC(=O)CSc2nc(N)cc(N)n2)c1 3.65%
COc1cccc(NC(=O)CSc2ccc(-c3ccco3)nn2)c1 3.97%
CC(=O)c1ccc(NC(=O)CSc2ccc(-c3ccco3)nn2)cc1 -1.56%
